Test results: PubChem BioAssay AID492952 (Southern Research Specialized Biocontainment Screening …, 2010)
Screen size: about 2,300 compounds; about 1,500 (65%) were called active. How the calls were made is not given here. The set was probably picked from earlier hits. The list shows a part of the results. A call without a number means that no potency is given here. Potency and affinity values are given separately.

Experiment: replicating M. tuberculosis growth inhibition, dose response, non-replicating M. tuberculosis project, H37Rv (AID 492952);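 further: Mycobacterium tuberculosis grown in culture; growth inhibition read after a week of incubation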
Conditions: series mostly up to 50 µM

| SMILES | outcome |
| --- | --- |
| O=C(O)c1ccc(-n2nc(C(F)(F)F)c3c2CCCC3)cc1 | inactive |
| CCc1cc2c3c(c1)C(C)CC(C)(C)N3C(=O)/C2=C1\SC(=O)NC1=O (centres undefined) | inactive |
| COc1cccc(-c2nc(C=O)cs2)c1 | inactive |
| Cc1cc(C=C2C(=O)N(C)C(=S)N(C)C2=O)c(C)n1-c1cccnc1 | inactive |
| Cc1ccnc(-n2c(C)cc(/C=C3\C(=O)NC(=S)N(C)C3=O)c2C)c1 | inactive |
| CCCCCCCC(=O)NNC(=O)c1ccc(F)cc1 | inactive |
| Cc1ccc(S(=O)(=O)CCC(=O)Nc2nc(-c3ccncc3)cs2)cc1 | inactive |
| CCCCOc1ccc(NC(=O)CN2CCN(Cc3ccccc3)CC2)cc1 | inactive |
| O=C(NN=C1C2CC3CC1CC(Cl)(C3)C2)c1cccs1 | inactive |
| Cc1ccc(NC(=O)C2COc3ccccc3O2)nc1 (centres undefined) | inactive |
| CCC(=O)N/N=C/c1ccc(-c2ccc(Cl)cc2)o1 | inactive |
| Cc1cccc(C)c1N1C(=O)CC(N2CCSCC2)C1=O (centres undefined) | inactive |
| CCCCCCCC(=O)N/N=C(/C)c1c(O)cc(C)oc1=O | inactive |
| Cc1cc(CN(C)C)c(O)c(C2(C)CCCCC2)c1 | inactive |
| COc1ccccc1C(c1nnnn1Cc1ccccc1)N1CCC(C(N)=O)CC1 (centres undefined) | inactive |
| O=C(N/N=C/c1ccc[nH]1)c1ccc2c(c1)OCO2 | inactive |
| O=C(NCc1cccs1)c1ccc(Br)o1 | inactive |
| O=C(CC1CC2CCC1C2)NCc1cccs1 (centres undefined) | inactive |
| CC(C)c1cc(C(=O)N/N=C/C=C/c2ccccc2)n[nH]1 | inactive |
| Cc1cc(C(=O)N/N=C/c2cccc(Cl)c2Cl)no1 | inactive |
| O=C(N/N=C/c1cc(Br)cc(Cl)c1O)c1ccc2c(c1)OCO2 | inactive |
| CC1(CCc2ccc3c(c2)OCO3)NC(=O)c2ccccc2N1 (centres undefined) | inactive |
| CC1=CC(=O)NP(=O)(Oc2ccc3ccccc3c2)N1 (centres undefined) | inactive |
| Cc1cc2cc(CNC(=O)COc3ccccc3)ccc2n1C | inactive |
| CC(=O)c1c(C)n(C)c2ccc(OC(=O)c3ccco3)cc12 | inactive |

| SMILES | outcome |
| --- | --- |
| CCN(CC)CCNC(=O)c1[nH]c2ccc(OCc3ccccc3)cc2c1C | inactive |
| CCOc1ccc(-c2ccc(SCC)nn2)cc1 | inactive |
| Oc1ccccc1Nc1nc(NCC2CCCO2)c2ccccc2n1 (centres undefined) | inactive |
| CCCCCCC1CC(C)(C(=O)CNc2nncs2)OC1=O (centres undefined) | inactive |
| Cc1cc2nc(CSc3ccc(Cl)cc3)cc(=O)n2[nH]1 | inactive |
| O=C(c1nnc(-c2ccc(Cl)cc2)o1)C1CCCC1 | inactive |
| Cc1cc(C)c2sc(NC(=O)C3=COCCO3)nc2c1 | inactive |
| CN(C)Cc1ccccc1Sc1ccccc1Br | inactive |
| C(#CCN1CCOCC1)COCc1ccccc1 | inactive |
| CNC(=O)c1[nH]cnc1C(=O)Nc1ccc(Cl)cc1 | inactive |
| COc1ccc(/C(=N/O)C(C)(C)NO)cc1 | inactive |
| CC1COC(=O)C(NNc2ccc(Cl)c(Cl)c2)=N1 (centres undefined) | inactive |
| CCOC(=O)C1CCCN(Cc2ccc(OCc3ccccc3)cc2)C1 (centres undefined) | inactive |
| O=C(NC(=S)NCCc1ccccc1)c1ccccc1 | inactive |
| CC(C)c1ccc(N2C(=O)CC(Sc3ncn[nH]3)C2=O)cc1 (centres undefined) | inactive |
| CC1=NN(C(=O)c2csc(C(C)C)c2)C(O)(C(F)(F)F)C1 (centres undefined) | inactive |
| CC1=NN(C(=O)c2csc(C)c2)C(O)(C(F)(F)F)C1 (centres undefined) | inactive |
| O=C(COC(=O)c1ccc(Br)o1)Nc1ncc([N+](=O)[O-])s1 | inactive |
| Nc1cccn2c(-c3ccc(Cl)cc3)cnc12 | inactive |
| CC1CC(C)CN(CCOCCSc2ccc(Cl)cc2)C1 (centres undefined) | inactive |
| Clc1ccc(CN2C3=NCCCN3c3ccccc32)cc1 | inactive |
| COc1ccc(C(=O)CCS(=O)(=O)c2ccc(C)cc2)cc1OC | inactive |
| O=C1CC(=O)CC(c2ccccc2)C1 | inactive |
| O=C(NCc1nnc(SC/C=C/c2ccccc2)o1)c1ccco1 | inactive |
| CCN1CCC(=NNC(=O)c2ccco2)CC1 | inactive |

| SMILES | outcome |
| --- | --- |
| Cc1occc1C(=O)N/N=C/C(Br)=C\c1ccccc1 | inactive |
| O=C(Nc1nnc(COc2ccc(Cl)cc2)s1)c1ccco1 | inactive |
| CC1=NN(C(=O)CCCc2ccccc2)C(O)(C(F)(F)F)C1 (centres undefined) | inactive |
| Cc1cc(C)cc(OC(=O)c2cccnc2)c1 | inactive |
| Cc1n[nH]c(C)c1CCNC(=O)C1CCC(=O)N(Cc2ccccc2F)C1 (centres undefined) | inactive |
| O=C1/C(=C/c2cccs2)COc2ccccc21 | inactive |
| COc1ccc2c3c(cccc13)OCC2=O | inactive |
| S=C1NC2(CCCC2)N=C1c1ccccc1 | inactive |
| CCOc1ccc(C(=O)N/N=C(/C)C2C(=O)c3ccccc3C2=O)cc1 | inactive |
| CCOC(=O)Nc1cccc(OCC(=O)Nc2ccc(OC)cc2OC)c1 | inactive |
| NC(=O)COc1ccc2cc(-c3ccc(F)cc3)c(=O)oc2c1 | inactive |
| CCOc1c(OC(C)=O)ccc(/C=C2\N=C(SCC)SC2=O)c1[N+](=O)[O-] | inactive |
| COc1ccc(-c2nnc(SCC(C)C)o2)cc1 | inactive |
| Cc1ccc(CSc2nnc(-c3cccnc3)o2)cc1 | inactive |
| O=[N+]([O-])c1ccc(CSc2nnc(-c3cccnc3)o2)cc1 | inactive |
| Brc1ccc(CSc2nnc(-c3ccco3)o2)cc1 | inactive |
| O=C1CC(N2CCC(C(=O)N3CCCCC3)CC2)C(=O)N1 (centres undefined) | inactive |
| C#CCSc1nnc(-c2ccc(O)cc2)o1 | inactive |
| CC(C)c1ccc(OCC(=O)NCc2ccccc2)cc1 | inactive |
| O=C(NCc1ccc(F)cc1)c1cnccn1 | inactive |
| Cc1cc(Br)ccc1OCCCCN1CCCCC1 | inactive |
| COc1ccc(Cc2nnc(-c3ccccc3)o2)cc1 | inactive |
| O=C(c1ccc(-c2ccc([N+](=O)[O-])cc2)o1)N1CCN(S(=O)(=O)c2cccs2)CC1 | inactive |
| Cc1ccc2[nH]c3c(c2c1)CCCC3NCCO (centres undefined) | inactive |
| COCCCn1c(=NC(=O)c2ccccc2)c(C#N)cc2c(=O)n3cccc(C)c3nc21 | inactive |

| SMILES | outcome |
| --- | --- |
| Cc1cc(Cl)ccc1NNC(=O)c1c(C)noc1C | inactive |
| CCOC(=O)c1sc(NC(=O)CCN2CCOCC2)c(C(=O)OCC)c1C | inactive |
| CCOC(=O)c1ccsc1NC(=O)CCS(=O)(=O)c1ccccc1 | inactive |
| CC1(C)CC(=O)C=C(Nc2ccccc2N)C1 | inactive |
| Nc1ccc(Nc2ccccc2)cc1 | inactive |
| Cc1ccc(Sc2ncccc2N)cc1 | inactive |
| CN(C)/C=C1/C(=O)N(c2ccc([N+](=O)[O-])cc2)N=C1c1ccccc1 | inactive |
| Cc1cc2cc(CNC(=O)C3CCCC3)ccc2n1C | inactive |
| CC1(C)Oc2ccc(NC(=O)C3COc4ccccc4O3)cc2O1 (centres undefined) | inactive |
| S=C(Nc1ccc2c(c1)OCO2)Nc1ccc2c(c1)OCO2 | inactive |
| O=C(c1ccccc1)n1c(=O)c(F)cn(COCCBr)c1=O | inactive |
| O=C(CCc1ccccc1F)N1CCN(c2ccccc2)CC1 | inactive |
| COc1ccc([N+](=O)[O-])c(S(=O)(=O)c2ccc(Cl)cc2)n1 | inactive |
| CCOC(=O)N1CCC(NS(=O)(=O)c2cc3c(cc2Cl)NC(=O)CO3)CC1 | inactive |
| O=C(Cc1ccccc1)Nc1ccc(C(=O)NCC2COc3ccccc3O2)cc1 (centres undefined) | inactive |
| O=C(Nc1sc2c(c1C(=O)O)CCCC2)c1ccc(F)cc1 | inactive |
| O=C(Nc1ncc2c(n1)-c1ccccc1OC2)c1ccc(F)cc1 | inactive |
| O=C(CCc1ccccc1)N/N=C/c1cc(Br)ccc1O | inactive |
| COc1ccc(N/N=C/c2c(C(=O)O)ccc3ccccc23)cc1 | inactive |
| O=C(Nc1nccs1)c1ccc(Br)cc1 | inactive |
| CC(C)c1nnc(NC(=O)c2sc3ccccc3c2Cl)s1 | inactive |
| C=C1Cn2c(nnc2-c2ccc(Cl)cc2)S1 | inactive |
| COc1ccc(N=N/C(=C\O)C(=O)c2ccco2)cc1 | inactive |
| Clc1ccc(Cc2nnc(-c3cccs3)o2)cc1 | inactive |
| COCc1[nH]nc2c1C(c1sccc1C)C(C#N)=C(N)O2 (centres undefined) | inactive |

| SMILES | outcome |
| --- | --- |
| O=C(NCc1ccccc1)c1cc2ccccc2oc1=O | inactive |
| Cc1cccc(NC(=O)c2cc3ccccc3oc2=O)c1 | inactive |
| Cc1cccc(NC(=O)COC(=O)c2cc3ccccc3oc2=O)c1 | inactive |
| O=C(COC(=O)c1cc2ccccc2oc1=O)Nc1ccc(F)cc1F | inactive |
| NNC(=O)CNC(=O)C12CC3CC(CC(C3)C1)C2 | inactive |
| COc1ccc2c(c1)C(=C(C#N)C#N)C(=O)N2CCc1ccccc1 | inactive |
| COc1ccc(OC(=O)C(C)N2C(=O)c3ccccc3C2=O)cc1 (centres undefined) | inactive |
| CCN1/C(=C(\O)c2ccccc2)C(=O)c2ccccc2S1(=O)=O | inactive |
| Cc1cccc2nc(CSc3nc4cc([N+](=O)[O-])ccc4s3)cn12 | inactive |
| CC(C)CN1C(=O)CC(Sc2ccccc2C(=O)O)C1=O (centres undefined) | inactive |
| COc1ccc(CCCC(=O)NCc2ccccc2)cc1C | inactive |
| COc1cc(CNC2CCCC2)cc(Cl)c1OCc1ccc(F)cc1 | inactive |
| NC(=O)C1(N2CCCCC2)CCN(C2CC(=O)N(CCc3ccccc3)C2=O)CC1 (centres undefined) | inactive |
| O=C(NCc1ccco1)c1nc2ccccc2s1 | inactive |
| CCCCCCOc1ccc(C(=O)O)cc1C#N | inactive |
| CC(C)(C)CC(=O)NC(=S)NCc1ccco1 | inactive |
| COc1ccc(S(=O)(=O)N(C(C)=O)c2ccc(OC(C)=O)c3ccccc23)cc1[N+](=O)[O-] | inactive |
| Cc1nc2scc(-c3ccccc3)c2c(=O)o1 | inactive |
| CCOC(=O)c1ccc(NC(=O)NS(=O)(=O)c2ccc(C)cc2)cc1 | inactive |
| CCOC(=O)c1ccc(NC(=O)CCSCCc2ccccn2)cc1 | inactive |
| O=C(NNc1ccc([N+](=O)[O-])cc1)C1CC2CCCC(C1)C2=O (centres undefined) | inactive |
| Cc1ccc(CCC(=O)Nc2ccc([N+](=O)[O-])cc2)o1 | inactive |
| CC(NC(=O)c1cccc(F)c1)C1CC2CCC1C2 (centres undefined) | inactive |
| O=C(N/N=C/C=C/c1ccccc1)c1cccs1 | inactive |
